Results as given in PubChem BioAssay (NCATS).
Where “and” joins values, the source holds several entries; their conditions need not be identical. Equal values may be shown once. Inconclusive results are not listed. Calls of active or inactive are those of the source. Unless noted, calls come from the whole dose curve; as a rule, active = well fitted curve in the direction sought with a large enough effect; inconclusive = small, poorly fitted or top-dose-only effect, or another doubt; inactive = no such curve, though single readings can be large; an effect the other way counts as inactive or inconclusive.

Assays:
[1] = qHTS to identify inhibitors of the type 1 interferon - major histocompatibility complex class I in skeletal muscle: primary screen against the NCATS Mechanism Interrogation Plate v5.0 (MIPE) Libary (AID 1347411); note: nearly all actives have a fitted effect of over 65% in size; note: potency is the fitted concentration of half-maximal effect
In short: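 Immortalized human C25cl48 myoblasts with HiBit knocked into endogenous HLA-B*08:01 were stimulated with 4.0 ng/ml IFN-beta and exposed to compounds (11-point 1:3 titration, top 46 uM final) for 24 hrs at 37 C; HiBiT lytic luminescence measured.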

[2] = target: Protein phosphatase 1D (Homo sapiens) (UniProt O15297); assay: RapidFire Mass Spectrometry qHTS Assay for Modulators of WT P53-Induced Phosphatase 1 (WIP1) (AID 1347424);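 note: amount of dephosphorylated VEPPL-S-QETFS peptide product formed by WIP1; series mostly up to about 63 µM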
Sequence of Protein phosphatase 1D (Homo sapiens) (O15297 whole entry, looked up): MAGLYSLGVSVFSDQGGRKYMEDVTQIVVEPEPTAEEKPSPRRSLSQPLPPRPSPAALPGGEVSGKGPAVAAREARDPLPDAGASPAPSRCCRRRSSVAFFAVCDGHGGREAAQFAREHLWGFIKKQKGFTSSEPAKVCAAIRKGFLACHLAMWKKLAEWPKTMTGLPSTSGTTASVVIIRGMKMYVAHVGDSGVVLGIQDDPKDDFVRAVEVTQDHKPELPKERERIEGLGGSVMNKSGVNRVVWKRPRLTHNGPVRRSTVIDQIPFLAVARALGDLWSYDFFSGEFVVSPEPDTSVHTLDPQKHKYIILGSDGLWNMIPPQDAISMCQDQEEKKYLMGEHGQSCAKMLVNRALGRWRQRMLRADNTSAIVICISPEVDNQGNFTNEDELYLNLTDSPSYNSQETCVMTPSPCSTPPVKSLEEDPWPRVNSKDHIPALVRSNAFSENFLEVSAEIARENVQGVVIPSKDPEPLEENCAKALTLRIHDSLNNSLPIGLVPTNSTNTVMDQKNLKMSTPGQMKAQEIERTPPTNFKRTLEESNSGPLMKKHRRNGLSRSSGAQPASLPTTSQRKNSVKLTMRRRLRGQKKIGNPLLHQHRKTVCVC
In short: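 WIP1 (10 nM final) was preincubated 1 h at room temperature with compounds in Tris-HCl pH 7.5, 30 mM MgCl2, TCEP, EGTA, BSA; 2 uM VEPPL-pS-QETFS phosphopeptide was added for 5 min, quenched with formic acid, and dephosphorylated product quantified by RapidFire MS.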

[3] = target: Protein phosphatase 1D (Homo sapiens) (UniProt O15297); assay: Rhodamine-PBP qHTS Assay for Modulators of WT P53-Induced Phosphatase 1 (WIP1) (AID 1347425)
In short: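 The read-out is the change in Rhodamine-PBP fluorescence (f1 - f0, ex 525/em 598 nm) as Pi is released, read each minute for 11 min. Final reaction: 5 nM WIP1, 10 uM phosphopeptide VEPPL-pS-QETFS, 10 uM Rh-PBP, 50 mM Tris-HCl pH 7.5, 30 mM MgCl2. Compound was preincubated with enzyme for 1 hour at room temperature.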

[4] = target: Calcium and integrin-binding protein 1 (Homo sapiens) (UniProt Q99828); assay: Primary qHTS for Identification of Calcium Integrin Binding Protein 1 (CIB1) Competitor (AID 1508620);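 note: GST tagged CIB1 binding a fluorescein labelled alphaIIb integrin peptide tracer; top concentration of the series differs between compounds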
Sequence of Calcium and integrin-binding protein 1 (Homo sapiens) (Q99828 whole entry, looked up): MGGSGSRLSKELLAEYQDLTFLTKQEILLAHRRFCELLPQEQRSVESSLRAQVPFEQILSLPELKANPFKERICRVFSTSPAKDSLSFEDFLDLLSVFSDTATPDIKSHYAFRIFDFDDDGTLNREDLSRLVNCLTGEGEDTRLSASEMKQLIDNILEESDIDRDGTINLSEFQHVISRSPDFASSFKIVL
In short: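 Fluorescence polarization competition: CIB1-GST (1 uM final) preincubated with compound 15 min at room temperature, then FITC-labeled alphaIIb peptide (100 nM final) added for another 15 min. Polarization read at Ex 480/Em 540.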

[5] = Counterscreen qHTS for small molecule stabilizers of the endoplasmic reticulum resident proteome: GLuc-NoTag assay (AID 1508627);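 note: SH-SY5Y cells given compound then 100 nM thapsigargin to empty ER calcium; series mostly up to about 76 µM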
In short: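 SH-SY5Y cells stably expressing constitutively secreted GLuc (no SERCaMP tag) were pre-incubated 5 h, treated with compound for 19 h, then 100 nM thapsigargin for 4 h at 37C; medium GLuc read by coelenterazine luminescence.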

[6] = Cell Viability qHTS for small molecule stabilizers of the endoplasmic reticulum resident proteome (AID 1508629); settings: cell viability counter-screen, 100 nM thapsigargin for final 4 h;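 note: potency is the fitted concentration of half-maximal effect; compound exposure about 46 h in total before the viability read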
[7] = Primary qHTS for small molecule stabilizers of the endoplasmic reticulum resident proteome: Secreted ER Calcium Modulated Protein (SERCaMP) assay (AID 1508630)
In short: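 GLuc-SERCaMP-expressing SH-SY5Y cells, pretreated 16 h with compound, are challenged with thapsigargin to empty ER calcium stores; after 4 h, coelenterazine is added directly to the medium and luminescence is imaged.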

[8] = Primary qHTS for inhibitors of La Crosse Virus (LACV) - induced cell death in SH-SY5Y cells (AID 1508616);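 note: top concentration of the series differs between compounds; higher means more rescue of cells from virus-induced death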
In short: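 Luminescent ATP readout (ATPLite 1step, 5 min room temperature) measured rescue from LACV-induced death after 6 days of infection at 0.01 MOI; normalized to infected DMSO wells and uninfected DMSO wells.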

[9] = A High-Content qHTS Against Drug Library for the Identification of Small Molecules that Inhibit DYT1 Early Onset Primary Dystonia-Associated Cell Pathology (AID 1645839; calls by dose curve; note: series mostly up to about 46 µM)
In short: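 Readout: %pathology, the punctate EGFP-TorsinA distribution from imaging, as the primary channel and cell count as the toxicity counterscreen. HEK293 Flp-In cells expressing delE TorsinA were induced with tetracycline and treated with compound for 48 h.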

[10] = target: Cytochrome P450 2C9 (Homo sapiens) (UniProt P11712); assay: Cytochrome P450 family 2 subfamily C member 9 (CYP2C9) small molecule antagonists: luciferase biochemical (cell-free) qHTS assay (AID 1645842; active = well fitted curve in the direction sought with a large enough effect in the repeat runs; an effect the other way counts as inactive or inconclusive; note: nearly all actives have a fitted effect of over 55% in size; note: potency is the fitted concentration of half-maximal effect)
Sequence of Cytochrome P450 2C9 (Homo sapiens) (P11712 whole entry, looked up): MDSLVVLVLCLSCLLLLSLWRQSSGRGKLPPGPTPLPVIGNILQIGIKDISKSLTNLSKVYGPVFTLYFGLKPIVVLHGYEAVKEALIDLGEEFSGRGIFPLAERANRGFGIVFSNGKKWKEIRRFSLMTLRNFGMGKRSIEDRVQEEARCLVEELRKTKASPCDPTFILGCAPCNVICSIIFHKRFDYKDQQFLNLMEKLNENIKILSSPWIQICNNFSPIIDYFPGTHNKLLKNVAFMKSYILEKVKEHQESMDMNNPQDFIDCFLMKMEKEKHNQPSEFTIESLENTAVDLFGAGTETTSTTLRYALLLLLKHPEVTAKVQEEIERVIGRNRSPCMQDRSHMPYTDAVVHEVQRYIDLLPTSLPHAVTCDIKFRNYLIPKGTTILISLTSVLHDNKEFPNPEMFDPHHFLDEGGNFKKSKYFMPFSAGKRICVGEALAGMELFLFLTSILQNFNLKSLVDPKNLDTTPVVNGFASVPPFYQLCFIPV
In short: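 Luminescence, after 20 min with luciferin detection reagent, reflected CYP2C9 turnover during a 1 h NADPH-driven reaction at 37C. Enzyme-substrate mix contained 0.4% bovine serum albumin and was preincubated with compound 10 min at room temperature.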

[11] = Confirmatory qHTS for small molecule stabilizers of the endoplasmic reticulum resident proteome: Secreted ER Calcium Modulated Protein (SERCaMP) assay (AID 1508628);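 note: SH-SY5Y cells given compound 16 h then thapsigargin 100 nM for 4 h; series mostly up to about 76 µM; nearly all actives have a fitted effect of over 40% in size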
In short: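 We seeded SH-SY5Y-GLuc-SERCaMP cells, added compounds (three concentrations in the primary run, eleven up to 76.6 uM in confirmation), incubated 16 h, depleted ER calcium with thapsigargin, and read luciferase 4 h later.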

[12] = target: Cytochrome P450 2D6 (Homo sapiens) (UniProt P10635); assay: Cytochrome P450 family 2 subfamily D member 6 (CYP2D6) small molecule antagonists: luciferase biochemical (cell-free) qHTS assay (AID 1645840; active = well fitted curve in the direction sought with a large enough effect in the repeat runs; an effect the other way counts as inactive or inconclusive; note: nearly all actives have a fitted effect of over 55% in size; note: potency is the fitted concentration of half-maximal effect)
Sequence of Cytochrome P450 2D6 (Homo sapiens) (P10635 whole entry, looked up): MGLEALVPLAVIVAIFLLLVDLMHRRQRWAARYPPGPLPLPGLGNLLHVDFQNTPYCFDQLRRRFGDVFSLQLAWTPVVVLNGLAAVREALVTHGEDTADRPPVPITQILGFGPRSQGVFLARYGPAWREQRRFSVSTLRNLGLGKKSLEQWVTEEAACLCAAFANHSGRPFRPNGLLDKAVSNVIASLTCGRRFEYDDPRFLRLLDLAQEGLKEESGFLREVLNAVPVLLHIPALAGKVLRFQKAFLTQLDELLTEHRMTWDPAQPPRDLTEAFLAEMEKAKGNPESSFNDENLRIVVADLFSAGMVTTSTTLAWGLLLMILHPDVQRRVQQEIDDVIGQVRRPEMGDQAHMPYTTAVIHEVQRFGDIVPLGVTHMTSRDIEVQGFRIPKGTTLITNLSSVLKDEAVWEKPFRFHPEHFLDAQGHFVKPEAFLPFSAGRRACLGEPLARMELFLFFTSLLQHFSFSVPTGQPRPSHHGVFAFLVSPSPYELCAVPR
In short: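 P450-Glo luminescent screen: recombinant CYP2D6 enzyme–proluciferin substrate mix preincubated with compound 10 min at room temperature, then NADPH regeneration added for 1 h at room temperature. Detection reagent added for 20 min; luciferin light read as relative luminescence units.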

[13] = target: Cytochrome P450 3A4 (Homo sapiens) (UniProt P08684); assay: Cytochrome P450 family 3 subfamily A member 4 (CYP3A4) small molecule antagonists: luciferase qHTS assay (AID 1645841; active = well fitted curve in the direction sought with a large enough effect in the repeat runs; an effect the other way counts as inactive or inconclusive; note: nearly all actives have a fitted effect of over 45% in size)
Sequence of Cytochrome P450 3A4 (Homo sapiens) (P08684 whole entry, looked up): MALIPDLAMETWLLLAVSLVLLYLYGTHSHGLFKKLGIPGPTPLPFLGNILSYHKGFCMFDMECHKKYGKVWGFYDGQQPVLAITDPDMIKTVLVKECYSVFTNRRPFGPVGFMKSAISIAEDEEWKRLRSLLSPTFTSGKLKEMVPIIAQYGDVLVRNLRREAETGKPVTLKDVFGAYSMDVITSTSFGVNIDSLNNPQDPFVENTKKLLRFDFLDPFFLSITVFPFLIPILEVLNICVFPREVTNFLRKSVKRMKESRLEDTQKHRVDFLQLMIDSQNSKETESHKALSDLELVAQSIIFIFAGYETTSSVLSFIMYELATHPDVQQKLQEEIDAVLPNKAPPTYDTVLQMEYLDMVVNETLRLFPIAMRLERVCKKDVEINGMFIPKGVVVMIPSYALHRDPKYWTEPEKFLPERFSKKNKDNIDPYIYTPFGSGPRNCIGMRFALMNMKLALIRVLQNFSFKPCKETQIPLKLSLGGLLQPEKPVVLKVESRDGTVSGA
In short: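 P450-Glo CYP3A4 enzyme with proluciferin substrate was preincubated with DMSO-dissolved compounds for 10 min at room temperature. NADPH regeneration solution started a 1 h reaction. Detection reagent stopped it, and luminescence was read after 20 min.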

[14] = target: N-terminal Xaa-Pro-Lys N-methyltransferase 1 (Homo sapiens) (UniProt Q9BV86); assay: Confirmatory qHTS for Inhibitors of N-terminal methyltransferase 1 (NTMT1): MTaseGlo Assay (AID 1645874);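 note: luminescence from SAH made as NTMT1 methylates SPKRIA peptide using SAM; series mostly up to about 100 µM; nearly all actives have a fitted effect of over 65% in size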
Sequence of N-terminal Xaa-Pro-Lys N-methyltransferase 1 (Homo sapiens) (Q9BV86 whole entry, looked up): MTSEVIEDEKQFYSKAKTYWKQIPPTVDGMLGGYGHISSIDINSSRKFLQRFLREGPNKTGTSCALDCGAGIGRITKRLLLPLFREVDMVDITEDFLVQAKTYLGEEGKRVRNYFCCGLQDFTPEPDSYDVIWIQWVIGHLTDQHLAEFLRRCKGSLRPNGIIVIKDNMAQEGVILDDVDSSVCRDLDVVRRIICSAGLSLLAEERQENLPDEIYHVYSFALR
In short: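 qHTS format: NTMT1 125 nM, SAM 100 uM, peptide SPKRIA 1 uM final; 15 min compound preincubation, 30 min reaction at room temperature. MTase-Glo luminescence.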

Measured: Potency

Oc1c(Cl)cc(Cl)c2cccnc12
inactive: [2] | [3] | [4] | [5] | [7]
active: [1] 23.4 µM | [6] 20 µM

CC(C(=O)O)c1ccc2c(c1)CC(=O)c1ccccc1S2 (configuration not stated)
inactive: [1] | [2] | [3] | [8] | [4] | [7] | [9] | [10]

CC(C)(Sc1cc(C(C)(C)C)c(O)c(C(C)(C)C)c1)Sc1cc(C(C)(C)C)c(O)c(C(C)(C)C)c1
inactive: [1] | [2] | [8] | [4] | [5] | [11] | [7] | [9] | [12] | [10]

CN(CCOc1ccc(CC2SC(=O)NC2=O)cc1)c1ccccn1 (configuration not stated)
inactive: [1] | [2] | [3] | [8] | [4] | [7] | [9] | [10]

CCOC(=O)[C@H](CCc1ccccc1)N[C@H]1CCc2ccccc2N(CC(=O)O)C1=O
inactive: [1] | [2] | [3] | [8] | [4] | [7]
active: [10] 4.9 µM

CCCN[C@H]1CCc2nc(N)sc2C1
inactive: [1] | [2] | [3] | [8] | [4] | [7] | [9] | [10]

O=C(O)c1ccc(-n2nc(-c3ccccc3O)nc2-c2ccccc2O)cc1
inactive: [1] | [2] | [3] | [8] | [4] | [7] | [12] | [13] | [10]

Nc1nc(=S)c2[nH]cnc2[nH]1
inactive: [1] | [2] | [3] | [8] | [4] | [7] | [12] | [14]
active: [10] 15.5 µM

O=C(O)c1cc(=O)[nH]c(=O)[nH]1
inactive: [1] | [2] | [3] | [8] | [4] | [9] | [12] | [10]

C[C@@H](CN1CC(=O)NC(=O)C1)N1CC(=O)NC(=O)C1
inactive: [1] | [2] | [3] | [4] | [7] | [9] | [12] | [10]

CC(C)(C#N)c1cc(Cn2cncn2)cc(C(C)(C)C#N)c1
inactive: [1] | [2] | [3] | [8] | [4] | [7] | [9] | [12]
active: [10] 6.17 µM

C[C@@H]1CN(c2c(F)c(N)c3c(=O)c(C(=O)O)cn(C4CC4)c3c2F)C[C@H](C)N1
inactive: [1] | [2] | [8] | [4] | [7] | [9] | [12] | [10]

Cn1c(=O)c2c(ncn2CC(O)CO)n(C)c1=O (configuration not stated)
inactive: [1] | [2] | [3] | [8] | [4] | [7] | [9] | [12] | [10]

NC(=O)c1cccnc1
inactive: [1] | [2] | [3] | [8] | [4] | [7] | [9] | [12] | [10]

CC(C)(C)NC(=O)[C@H]1CC[C@H]2[C@@H]3CC[C@H]4NC(=O)C=C[C@]4(C)[C@H]3CC[C@]12C
inactive: [1] | [2] | [8] | [4] | [7] | [9] | [12]

Nc1[nH]c(=O)ncc1F
inactive: [1] | [2] | [3] | [8] | [4] | [7] | [9] | [12] | [10]

CCOC(=O)c1ccc(OC(=O)CCCCCN=C(N)N)cc1
active: [12] 97.7 nM
inactive: [1] | [2] | [3] | [8] | [4] | [7] | [9] | [10]

CCc1cc(C(N)=S)ccn1
inactive: [1] | [2] | [3] | [8] | [4] | [7] | [9] | [14]

CCOC(=O)c1ccc(C#Cc2ccc3c(c2)C(C)(C)CCS3)nc1
inactive: [1] | [2] | [3] | [8] | [4] | [7] | [9] | [12] | [10]

CCCOc1ccc(C(=O)OCCN(CC)CC)cc1N
inactive: [1] | [2] | [3] | [8] | [4] | [7] | [9] | [10]
active: [12] 6.17 µM and 6.74 µM

Cc1oc(=O)oc1CN1CCN(c2cc3c(cc2F)c(=O)c(C(=O)O)c2n3C(C)S2)CC1 (configuration not stated)
inactive: [1] | [2] | [3] | [8] | [4] | [7] | [9] | [12] | [10]

OC(Cn1cncn1)(Cn1cncn1)c1ccc(F)cc1F
inactive: [1] | [2] | [3] | [8] | [4] | [9]

NS(=O)(=O)c1cc2c(cc1Cl)NC(C(Cl)Cl)NS2(=O)=O (configuration not stated)
inactive: [1] | [2] | [3] | [8] | [4] | [7] | [9] | [12] | [10]
